Eya2 phos inh: inhibitors of human Eya2 phosphatase activity; Potency, µM (doses to about 76.9 µM), hits mostly inhibitors; recombinant Eya2, OMFP fluorescence dephosphorylation (OMFP is methylfluorescein phosphate); O00167; 0.006% of 330,000 active
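Eya2 protein (added as 0.2 uM solution) was preincubated with compound for 10 min at ambient temperature in 50 mM HEPES pH 7.5, 50 mM NaCl, 5 uM MgCl2, 0.05% BSA, 1 mM DTT. OMFP (added at 50 uM) then reacted 10 min; fluorescence read at 485/525 nm.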
rTrxR1 inhibitor: inhibitors of rat thioredoxin reductase 1; O89049; recombinant rTrxR1, NADPH fluorescence consumption, selenite substrate; Potency, µM (series often up to 114 µM), usual class: inhibitors; 1% of 390,000 active; AID 588453; also: nearly all actives have a fitted effect of over 65% in size
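Rat TrxR1 (90 nM in the dispensed reagent) was pre-reduced with 400 uM NADPH for 5 min at room temperature, then incubated with compound for 15 min. After 400 uM selenite was added, NADPH fluorescence (Ex 340/Em 450 nm) was followed for 8 min.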
TrxR1 substrate: rat thioredoxin reductase 1 substrate activity. O89049. 0.01% of 390,000 active. purified TrxR1 substrate turnover, NADPH consumption readout. Potency, µM (highest dose often 114 µM). AID 588456; also: nearly all actives have a fitted effect of over 50% in size
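Rat TrxR1, dispensed at 90 nM, was prereduced with 400 uM NADPH (final) for 5 min at ~22 deg C, then incubated with compound 15 min before 400 uM selenite. A first-read NADPH fluorescence drop versus no-compound background flagged substrates.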
CtBP-E1A inh: blocks the CtBP interaction with E1A; AlphaScreen GST-E1A/His-CtBP binding, 1536-well; active compounds read low; activity change, % (test concentration not listed); 0.49% of 340,000 active; AID 651724; in the data active = activity change below about -65%; inconclusive = mostly about -30% to -63%
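In 5 uL wells, 23 nL compound meets equimolar GST-E1A and His-CtBP (5X stock 125 nM each) for 2 h, 37 °C. Beads (5X, 50 ug/mL) then 1 h, 37 °C, dark.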
GALK inh: blocks human galactokinase activity. AID 1868. 0.007% of 270,000 active. Purified GALK, Kinase-Glo residual ATP luminescence. Potency, µM (top dose mostly 57.5 µM), actives largely listed as inhibitors. P51570
Target sequence (P51570 whole entry, looked up): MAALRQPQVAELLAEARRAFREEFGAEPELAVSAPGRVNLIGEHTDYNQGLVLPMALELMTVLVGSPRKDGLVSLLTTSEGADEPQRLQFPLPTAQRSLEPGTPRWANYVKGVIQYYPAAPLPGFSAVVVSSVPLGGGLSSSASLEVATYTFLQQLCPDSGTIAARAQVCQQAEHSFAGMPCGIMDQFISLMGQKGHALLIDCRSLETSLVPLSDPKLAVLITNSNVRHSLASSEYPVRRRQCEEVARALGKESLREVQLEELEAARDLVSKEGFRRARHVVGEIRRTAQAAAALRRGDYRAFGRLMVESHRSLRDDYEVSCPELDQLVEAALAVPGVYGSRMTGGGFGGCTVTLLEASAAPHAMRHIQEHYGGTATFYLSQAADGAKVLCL
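Galactose (100 uM) and ATP (35 uM) were turned over by 5 nM GALK for 1 h at RT. Kinase-Glo Plus then converted the remaining ATP into a luminescent signal.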
Six1-Eya2 blk: inhibitors of human Six1/Eya2 interaction | 0.56% of 360,000 active | AlphaScreen GST-Six1/His-Eya2 binding, biochemical; active compounds read low | activity change, % (no concentration beside the values); in the data active = activity change below about -65%; inconclusive = mostly about -30% to -63%
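GST-Six1 + His-Eya2 (5X stock: 250/500 nM); Tris pH 8.0, 300 mM NaCl, 0.05% BSA, 0.02% Tween 20; GSH donor/Ni acceptor beads; 1 h 37 °C dark; AlphaScreen readout.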
Large screens that a line does not name were inactive. The list is not random: actives were taken first. Their share in the collection is about 1.5%. Unless noted, calls follow the shape of the dose curve; as a rule, active = well fitted curve in the direction sought with a large enough effect; inconclusive = small, poorly fitted or top-dose-only effect, or another doubt; inactive = no such curve, though single readings can be large; an effect the other way counts as inactive or inconclusive.

C/C=C\C=C/C(=O)Nc1cccc(C2=NOC3(C2)C[C@@H](C(N)=O)N(C(=O)CCCCC)C3)c1 (stereo not given in full)	rTrxR1 inhibitor 14µM
O=C(CNC(=O)c1ccccc1)N/N=C/c1cc(Br)ccc1O	Six1-Eya2 blk -65
O=C(CCNc1cc(Cl)cc(Cl)c1)c1cccs1	rTrxR1 inhibitor 28µM
Nc1nc(N)c2c(Oc3ccc(F)cc3)cccc2n1	none (no result: Eya2 phos inh, CtBP-E1A inh, GALK inh, Six1-Eya2 blk)
Cc1ccc(C(=O)N/C(=C/c2ccco2)C(=O)NCCCn2ccnc2)cc1	Six1-Eya2 blk inconclusive
O=C(c1cc(-c2ccco2)nn1-c1cccc(Cl)c1)N1CCCCC1	rTrxR1 inhibitor 14.1µM
CCN(CC)c1ccc(/C=N/N2CCN(Cc3ccccc3)CC2)c(O)c1	CtBP-E1A inh inconclusive, Six1-Eya2 blk -74.8
NC(=O)c1ccsc1NC(=O)CCS(=O)(=O)c1ccc(Cl)cc1	rTrxR1 inhibitor 18µM (no result: GALK inh)
Cc1sc2c(c1C)c(=O)n(-c1ccc(Cl)cc1)c(=O)n2Cc1cc(=O)n2cc(Br)ccc2n1	none (no result: Eya2 phos inh, CtBP-E1A inh, GALK inh, Six1-Eya2 blk)
COc1ccccc1S(=O)Cc1ccc(C(=O)NC2CCCC2)o1 (stereo not given)	rTrxR1 inhibitor inconclusive
O=c1c2ccccc2nc(/C=C/c2cccnc2)n1CCc1ccccc1	none
CC1(C)CC(=O)C2=C(C1)OC(N)=C(C#N)C21CCC2(CC1)OCCO2	rTrxR1 inhibitor 8.9µM (no result: Eya2 phos inh)
C/C=C\C=C/C(=O)Nc1cccc(C2=NOC3(C2)C[C@H](C(N)=O)N(C(=O)Cc2ccc([N+](=O)[O-])cc2)C3)c1 (stereo not given in full)	rTrxR1 inhibitor 7.9µM
CN1CCN(c2nc3c(=O)[nH]c(N)nc3n2C2OC(CO)C(O)C2O)CC1 (stereo not given)	none (no result: Eya2 phos inh, CtBP-E1A inh, GALK inh, Six1-Eya2 blk)
O=C(N/N=C/c1c(O)ccc2ccccc12)C(=O)N1CCCC1	CtBP-E1A inh inconclusive, Six1-Eya2 blk -87 (no result: Eya2 phos inh, rTrxR1 inhibitor, TrxR1 substrate, GALK inh)
C/C=C/C=C/C(=O)N1CC2(CC(c3cccc(NC(=O)/C=C/C)c3)=NO2)C[C@@H]1C(N)=O (stereo not given in full)	rTrxR1 inhibitor inconclusive
C/C(=N\Nc1nc2c(s1)CCCC2)c1ccccc1	rTrxR1 inhibitor 50.1µM
COc1ccccc1CNC(=O)C[C@@H]1C[C@H]2c3cc(NC(=O)c4ccc5c(c4)OCO5)ccc3O[C@H]2[C@@H](CO)O1	none (no result: Eya2 phos inh, rTrxR1 inhibitor, TrxR1 substrate, GALK inh)
C/C=C\C=C/C(=O)Nc1cccc(C2=NOC3(C2)C[C@H](C(N)=O)N(C(=O)CC)C3)c1 (stereo not given in full)	rTrxR1 inhibitor 14µM
O=C(Cc1cccs1)N/N=C/C=C/c1ccco1	rTrxR1 inhibitor 44.7µM (no result: GALK inh)
Cc1nc2ccc(S(=O)(=O)CCC(=O)Nc3ccc(C)c(C)c3)cc2s1	none (no result: Eya2 phos inh, CtBP-E1A inh, GALK inh, Six1-Eya2 blk)
COc1ccc2oc(=O)c(-c3nnc(NCc4ccco4)s3)cc2c1	rTrxR1 inhibitor 16µM
O=C(NN=Cc1c(O)ccc2ccccc12)C1CC1	CtBP-E1A inh -69, Six1-Eya2 blk inconclusive (no result: Eya2 phos inh, GALK inh)
COc1ccc(NC(=O)Cn2c(=O)n(Cc3ccco3)c(=O)c3cc(OC)c(OC)cc32)cc1	none (no result: Eya2 phos inh, CtBP-E1A inh, GALK inh, Six1-Eya2 blk)
COc1cccc(/C=N/NC(=O)C(c2ccncc2)N2CCOCC2)c1 (stereo not given)	none
Cc1ccc(Cl)cc1NC(=O)CCCn1c(=O)c2cccn2c2ccccc21	none (no result: Eya2 phos inh, CtBP-E1A inh, GALK inh, Six1-Eya2 blk)
O=C(CSc1nc2nc(-c3cccs3)cc(C(F)(F)F)c2c(=O)[nH]1)C(F)(F)F	rTrxR1 inhibitor 35µM
O=C(N/N=C/c1ccncc1)c1ccccc1[N+](=O)[O-]	none
Cc1cc(C)c(NC(=O)c2cc(C)nc3c2c(C)nn3-c2cccc(F)c2)c(C)c1	none (no result: Eya2 phos inh, CtBP-E1A inh, GALK inh, Six1-Eya2 blk)
CCC(=O)Nc1cccc(-c2cnc3ccccc3n2)c1	none
COc1ccccc1/C=C/C=N/n1c(-c2ccccn2)n[nH]c1=S	Six1-Eya2 blk -67.5 (no result: CtBP-E1A inh)
Cc1ccc(S(=O)(=O)CCC(=O)N(CCCN2CCOCC2)c2nc3ccccc3s2)cc1	rTrxR1 inhibitor 28µM (no result: GALK inh)
COCCn1c(SCC(=O)c2ccc3c(c2)OCCO3)nnc1-c1ccoc1C	rTrxR1 inhibitor 45µM
CCCCCC(=O)Nc1cccc(C2=NOC3(C2)C[C@H](C(N)=O)N(C(=O)CC#N)C3)c1 (stereo not given in full)	none (no result: rTrxR1 inhibitor, TrxR1 substrate, CtBP-E1A inh, Six1-Eya2 blk)
Cc1cccc(/C=N/NC(=O)CN2CCCCCCC2)c1	none
Cn1cccc1-c1cc(C(=O)N/N=C/c2cc(Br)ccc2O)[nH]n1	CtBP-E1A inh -87, Six1-Eya2 blk -83
O=C(CNC(=O)c1ccncc1)N/N=C/c1cc(Br)ccc1O	CtBP-E1A inh -66, Six1-Eya2 blk inconclusive
CCOc1cc2nc(-c3ccc(OC)c(OC)c3)nc(NCCCN3CCOCC3)c2cc1OC	CtBP-E1A inh -88, Six1-Eya2 blk -91

High-throughput results deposited in PubChem by National Center for Advancing Translational Sciences (NCATS).
